This is a sample that favours compounds with a hit; in the whole collection about 1.1% have one here.
MazEF act: increases E. coli MazEF RNase cleavage of RNA. P0AE70. FAM/BHQ RNA-DNA oligo cleavage fluorescence, 5 h. activation, % at 20 µM. 0.32% of 350,000 active; in the data active = activation above about 50%
Target sequence (P0AE70 whole entry, looked up): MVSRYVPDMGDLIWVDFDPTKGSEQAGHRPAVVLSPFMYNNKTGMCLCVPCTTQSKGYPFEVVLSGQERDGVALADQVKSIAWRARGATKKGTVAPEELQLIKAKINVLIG
3CLpro inhibitor: SARS-CoV 3CLpro protease inhibition; P0C6X7; recombinant SARS-CoV 3CLpro, quenched FRET peptide cleavage; inhibition, % at 6 µM; 0.14% of 290,000 active; AID 1706; in the data active = inhibition above about 12%
PfHsp40 yeast: restores yeast growth despite PfHsp40 toxicity | S. cerevisiae expressing PfHsp40, growth rescue, ATP luminescence | growth rescue, % at 12.5 µM | 0.68% of 340,000 active; in the data active = growth rescue above about 28%, passing the limit was not always enough; inconclusive = no clear call, values can overlap the other calls;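 note: yeast W303a lacking pdr1 and pdr3 grown in galactose medium; growth measured after three days at 30 °C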
Mtb BioA inh: BioA (M. tuberculosis) enzyme inhibition; purified M. tuberculosis BioA enzyme, plate reader; inhibition, % at 9.99 µM; 0.096% of 360,000 active; in the data active = inhibition above about 40%; inconclusive = no clear call, values can overlap the other calls
Yp Topo-I inh: Y. pestis Topo-I inhibition via cleavage products. Y. pestis Topo-I cleavage product accumulation, plate reader. activity, % at 10 µM. 0.064% of 360,000 active. AID 504884; in the data active = activity above about 50%, passing the limit was not always enough; inconclusive = no clear call, values can overlap the other calls
BJeLR viability: kills HRASV12-expressing BJeLR cells. BJeLR (HRASV12) viability, CellTiter-Glo ATP luminescence, 48 h. 0.17% of 300,000 active. inhibition, % (no concentration beside the values); in the data active = inhibition above about 50%; inconclusive = no clear call, values can overlap the other calls
* hit, by the source's call; ? = inconclusive; / = no result given.

SMILES	MazEF act	3CLpro inhibitor	PfHsp40 yeast	Mtb BioA inh	Yp Topo-I inh	BJeLR viability
O=C(Nc1cccc([N+](=O)[O-])c1)Nc1ccc2c(c1)CCC2	84*	9	2	-1	-14	1
Cc1ccc(CNC(=O)c2ccc(NC(=O)C3=CSCCO3)cc2)cc1	9	1	-1	0	11	-10
CCOC(=O)C1Oc2ccccc2C(c2cccc3ccccc23)=C1C(=O)OC (stereo not drawn)	146*	/	0	-1	42	/
O=C1CC(N2CCN(c3nc4ccccc4s3)CC2)C(=O)N1Cc1cccs1 (stereo not drawn)	-10	-1	99*	-1	39	-1
C[C@H]1CN([C@@H](C)CO)C(=O)c2ccccc2-c2ccccc2CO[C@H]1CN(C)S(=O)(=O)c1cccc(F)c1	/	/	/	3	/	/
COc1ccc(C#Cc2ccc3c(c2)[C@]2(C(=O)N3)[C@H](C(=O)Nc3nc4ccccc4s3)[C@H]3C(=O)O[C@H](c4ccccc4)[C@H](c4ccccc4)N3[C@@H]2c2ccccc2OCCO)cc1	/	/	/	-9	/	/
O=S(=O)(c1cccc(Cl)c1)N1CCN(S(=O)(=O)c2ccc3c(c2)OCCO3)CC1	-15	/	43*	-1	-9	/
O=C(CC(=O)Nc1cccnc1)Nc1cccnc1	5	0	1	3	8	3
COc1cccc(S(=O)(=O)N[C@@H]2CC[C@H](CC(=O)NCc3ccccc3)O[C@H]2CO)c1	/	/	/	-1	/	/
CCCc1ccc2oc(C(=O)NCCc3cnn(C)c3)c(C)c2c1	0	2	3	1	34	5
C[C@@H]1CN([C@H](C)CO)C(=O)c2cccc(NC(=O)Nc3cccc4ccccc34)c2O[C@@H]1CN(C)S(C)(=O)=O	/	/	/	-1	/	/
COc1cc2c(cc1OC)C(C1C(=O)CC(C)(C)CC1=O)N(C(=O)CCl)CC2 (stereo not drawn)	3	-3	1	/	-3	-7
CCc1ccccc1N(C(=O)c1cccs1)C1C=CS(=O)(=O)C1 (stereo not drawn)	1	-4	34*	19	10	-7
CCCN1C[C@@H](C)[C@@H](OC)CN(C)C(=O)c2cc(NC(=O)Nc3c(C)noc3C)ccc2OC[C@@H]1C	/	/	/	0	/	/
COc1cnn(-c2ccccc2)c(=O)c1SCc1ccc(Cl)cc1Cl	-5	4	88*	1	20	-2
C[C@@H]1CN([C@H](C)CO)S(=O)(=O)c2ccc(-c3cncnc3)cc2O[C@H]1CN(C)CC1CC1	/	/	/	-2	/	/
CC1(C)CC(=O)C(C(=O)Cc2ccccc2[N+](=O)[O-])C(=O)C1	6	1	29*	0	5	14
C[C@@H]1CN([C@@H](C)CO)C(=O)c2cc(NS(=O)(=O)c3ccc(F)cc3)ccc2O[C@@H](C)CCCCO[C@H]1CN(C)C(=O)Nc1ccccc1	/	/	/	-3	/	/
CC1CCN(c2ccc3c(c2)S(=O)(=O)c2cccc(C(=O)NCc4cccc(F)c4)c2C3=O)CC1	97*	/	0	-5	41	/
Oc1c(Br)cc(Br)c2cccnc12	-17	/	148*	-2	1	/
COc1ccc2nc(N3C(=O)C(O)=C(C(=O)c4ccco4)C3c3ccc(C)o3)sc2c1 (stereo not drawn)	8	/	2	/	2	/
CCOC(=O)/C(C#N)=N/Nc1ccccc1OC	65*	-1	0	-1	2	-10
COc1cc(C(=O)Nc2nc(-c3cccs3)cs2)cc(OC)c1OC	5	3	41*	-1	1	-12
O=[N+]([O-])c1c(Nc2ccccn2)cc(Cl)c2nonc12	-20	3	1	/	-8	112*
CCS(=O)(=O)N1N=C(c2cccc(NS(C)(=O)=O)c2)CC1c1ccccc1 (stereo not drawn)	-117	1	2	/	-1	-10
SMILES	MazEF act	3CLpro inhibitor	PfHsp40 yeast	Mtb BioA inh	Yp Topo-I inh	BJeLR viability
Cc1nc(SCc2ccc(OCCC(C)C)cc2)n[nH]1	-1	5	301*	/	11	6
CO[C@H]1CN(C)C(=O)c2ccc(NC(=O)Nc3ccccc3)cc2OC[C@@H](C)NC[C@H]1C	/	/	/	1	/	/
Cc1noc(C)c1NC(=O)N(C)C[C@H]1Oc2ccc(NS(=O)(=O)c3ccc(F)cc3)cc2CC(=O)N([C@@H](C)CO)C[C@H]1C	/	/	/	-1	/	/
C[C@H](CO)N1C[C@H](C)[C@@H](CN(C)C(=O)C2CCCCC2)OCCCC[C@H](C)Oc2ccc(NC(=O)CCCN(C)C)cc2C1=O	/	/	/	6	/	/
CCC(c1ccc(O)cc1)C(CC)c1ccc(O)cc1 (stereo not drawn)	2	/	85*	-2	-10	/
CC(=O)C1=C(c2cccc([N+](=O)[O-])c2)N(C(C)=O)n2c(C)nnc2S1	52*	0	82*	/	7	-7
COc1cc(/C=C(\C#N)C(=O)NC2CCCCC2C)ccc1OS(=O)(=O)c1ccc(C)cc1 (stereo not drawn)	1	6	0	0	17	84*
O=C(Nc1ccc(F)cc1)Nc1ccc(N2CCCC2)c(S(=O)(=O)Nc2ccccc2Cl)c1	53*	11	-1	/	-16	-16
c1ccc(N2CCN(Cc3ccnc4ccccc34)CC2)cc1	7	-4	0	/	-3	30
COc1cccc(NC(=O)CN(C)C(=O)c2cccnc2Nc2cccc(C(F)(F)F)c2)c1	4	/	299*	-2	-20	/
CCOc1ccc(-c2c(C)n(-c3ccc(OCC)cc3)c3[n+]2CCCCC3)cc1	9	2	0	/	9	70*
O=C(C[C@@H]1CC[C@H]2[C@@H](COC[C@@H](O)CN2C(=O)c2ccccc2)O1)Nc1ccc(-c2ccccc2)cc1	/	/	/	0	/	/
Nc1ccc2nc(-c3ccccc3)c(-c3ccccc3)nc2c1	-24	-1	-1	0	2	-4
N#CCSc1nc(-c2ccccc2)cs1	6	0	36*	3	2	4
Cc1cc(Cl)n2c(nc3cc(F)c(F)cc32)c1C#N	1	3	8	/	2	128*
C=CCOc1cccc(C2C(C(=O)c3cc4ccccc4o3)=C(O)C(=O)N2c2cc(C)on2)c1 (stereo not drawn)	6	10	0	0	69*	-10
Cc1noc(C)c1NC(=O)Nc1ccc2c(c1)C(=O)N(C)[C@@H]1CC[C@@H](CC(=O)NCc3ccc(Cl)cc3)O[C@H]1CO2	/	/	/	6	/	/
O=[N+]([O-])c1ccccc1/C=N/Nc1nnc(-c2ccccc2)c(-c2ccccc2)n1	7	1	42*	/	0	1
CCCNC(=O)c1ccc2c(=O)c(O)c(C)[nH]c2c1	10	/	1	-3	-8	9
Cc1oc2cc(Br)c(O)c(Br)c2c1-c1ccccc1	-4	1	97*	-4	0	7
CN(C)c1ccc(C=c2c3ccccc3n3c2cc(-c2ccc(Cl)cc2)[n+]3C)cc1	-18	/	219*	/	-56	/
CCCCCCCNC(=O)C1(CC2CC(c3cccc(Br)c3)=NO2)CCN(C(=O)CCCCCBr)CC1 (stereo not drawn)	9	/	45*	1	27	3
COc1cc(-c2cc[n+](C)cc2)ccc1O	6	/	67*	-1	4	-8
